# Results published in the supplement of paper PMC9433436.
# ± gives the standard deviation of the averaged measurements. Whole data set: some 4,100 sequences, median “relative kcat/Km (krel) vs genomic leader AAAGAU” near 1.7, cut for the highest 2% near 6.5. Many of the other results were omitted from the sample, so the highest values are more common in it than they were.
# Molecular target: T1, E. coli RNase P holoenzyme (M1 P RNA + rnpA protein) (UniProt P0A7Y8)
# T1 sequence: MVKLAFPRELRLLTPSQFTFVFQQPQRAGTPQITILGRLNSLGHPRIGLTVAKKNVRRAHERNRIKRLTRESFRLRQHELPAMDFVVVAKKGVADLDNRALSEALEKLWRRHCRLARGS
# Test: relative kcat/Km (krel) vs genomic leader AAAGAU (relative (reference leader = 1)); higher = faster RNase P cleavage
# Protocol: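 HTS-Kin: a pool of ptRNA-Met (21C construct) with all 4096 combinations of 5' leader nucleotides N(-6) to N(-1) was processed in vitro by E. coli RNase P (P RNA + rnpA/C5 protein) under multiple-turnover conditions at 37 C, pH 8, 17.5 mM MgCl2. Residual substrate was Illumina-sequenced at several fractions reacted, and relative kcat/Km (krel) was computed by internal competition kinetics, calibrated to the genomic leader (AAAGAU = 1). The listed hexamer is the varied N(-6)..N(-1) leader (DNA letters), and it sits between a fixed 5' stem-loop flank (GCAUGCACGAAAGUGCGUGCUAUGAA) and the mature tRNA-Met starting GGCUACGUAGCUCAGUUGG. Two technical replicates are averaged.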
# [1] = fraction of substrate reacted: ~9-10% (9.79% repeat 1, 9.1% repeat 2)
# [2] = fraction of substrate reacted: ~13-16% (15.68% repeat 1, 13.17% repeat 2)
# [3] = fraction of substrate reacted: ~26-29% (28.66% repeat 1, 26.4% repeat 2)
Sequence,relative kcat/Km [1],relative kcat/Km [2],relative kcat/Km [3]
ATCCAG,1.67 ± 0.93,1.77 ± 0.18,3.83 ± 0.61
GGCTAT,2.25 ± 0.98,1.99 ± 0.48,2.88 ± 0.85
CACTCC,3.12 ± 2.1,3.9 ± 0.2,5.21 ± 1.3
AAGCAT,2.34 ± 0.52,2.87 ± 1,3.28 ± 1.9
CACCTA,2.32 ± 0.25,2.44 ± 0.4,3.68 ± 1.3
TGCTAG,1.97 ± 1.5,1.376 ± 0.0054,2.44 ± 0.12
GTATAG,,1.79 ± 0.37,3.69 ± 0.99
CACCAG,2.64 ± 2.5,1.93 ± 0.07,3.58 ± 1.1
CCAGCA,1.37 ± 0.54,0.452 ± 0.45,0.927 ± 0.46
CTCGAA,4.31 ± 0.54,6.4 ± 1.7,8.12 ± 3.5
TCGCAT,2.12 ± 0.11,3.11 ± 0.57,5.13 ± 2.3
TGTTAG,2.17 ± 1.1,2.36 ± 0.065,4.6 ± 1.1
TCCTGC,4.64 ± 1.6,5.78 ± 1.5,7.5 ± 3.9
TAAAGA,1.01 ± 0.34,1.61 ± 0.79,3.01 ± 1.7
GTGTCT,0.45 ± 0.21,1.24 ± 0.15,1.44 ± 0.22
CGTCAT,2.843 ± 0.013,4.98 ± 1.9,6.96 ± 3.1
ATCTCT,3.47 ± 1.2,4.36 ± 0.18,6.18 ± 2.7
CCGACA,0.997 ± 0.31,,0.842 ± 0.8
ATCTGT,,1.3 ± 1.2,1.76 ± 1.5
CTCGCA,4.01 ± 1.4,4.94 ± 0.48,6.71 ± 2.1
TGATAT,1.84 ± 0.025,3.77 ± 0.75,6.11 ± 3.1
GCGAGA,1.04 ± 0.47,,1.63 ± 0.017
CATCCC,2.17 ± 1.8,2.06 ± 1.1,1.96 ± 0.22
ATCACC,3.18 ± 0.62,3.68 ± 1,5.67 ± 2
AAGCAC,2.14 ± 1.2,1.53 ± 0.4,3.12 ± 1.2

Sequence,relative kcat/Km [1],relative kcat/Km [2],relative kcat/Km [3]
ATTCCT,1.97 ± 0.65,2.19 ± 0.27,2.93 ± 1.1
GTCCGC,3.94 ± 0.68,5.24 ± 1.4,8 ± 3.3
TCATAG,1.97 ± 1.4,1.66 ± 0.34,3.6 ± 0.47
CATTTC,2.59 ± 0.64,2.31 ± 0.88,4.06 ± 1.9
TAACCG,,,0.9 ± 0.51
TTCAAC,4.99 ± 1.6,6.12 ± 0.93,8.94 ± 3.2
TCGTCC,3.8 ± 0.41,5.03 ± 1.6,6.93 ± 3.5
GACGAG,,1.49 ± 0.19,3.3 ± 0.29
AGTACT,2.34 ± 1.3,2.42 ± 0.095,3.74 ± 1.6
CCCTCC,3.55 ± 1.1,3.38 ± 0.94,4.21 ± 1.1
TTCAGA,5.95 ± 2.5,6.69 ± 1.9,10.5 ± 4.5
TTTTGC,3.65 ± 1.3,4.42 ± 1.1,6.61 ± 2.8
GGCACC,1.52 ± 1.3,1.01 ± 0.24,2.04 ± 0.18
CCTTCC,1.62 ± 0.022,1.51 ± 1.3,2.47 ± 0.27
ACCCCC,2.28 ± 0.72,1.22 ± 0.62,3.15 ± 1.3
TGGCGG,0.44 ± 0.28,,0.962 ± 0.067
CGCGAA,2.89 ± 0.49,3.39 ± 1.2,4.94 ± 1.5
GTCAGC,4.18 ± 1.7,5.29 ± 0.92,7.22 ± 2.9
GGCAAC,2.31 ± 1.6,2.29 ± 0.56,3.36 ± 0.68
TTCGCA,4.21 ± 0.84,6.08 ± 1.7,8.75 ± 3.8
CACGGT,,,1.7 ± 0.39
TATGGT,,,1.77 ± 1.3
GCCAAC,1.34 ± 0.25,1.28 ± 1.1,3.94 ± 1
TCCAAC,3.85 ± 2,4.11 ± 0.11,5.77 ± 1.9
CCCTTT,2.73 ± 0.52,3.73 ± 1.1,5.02 ± 2

Sequence,relative kcat/Km [1],relative kcat/Km [2],relative kcat/Km [3]
CTTTAC,4.38 ± 1.7,4.59 ± 1.3,6.2 ± 1.9
GTCATA,4.4 ± 2,4.91 ± 0.65,7.54 ± 3
GATTAT,3.36 ± 0.24,4.67 ± 0.86,7.25 ± 3.7
TTCCAA,4.78 ± 1.8,6.03 ± 0.65,8.56 ± 3.5
GGCAAT,1.76 ± 0.086,1.558 ± 0.015,3.04 ± 1.2
ATCAAA,3.96 ± 1.9,5.34 ± 0.78,7.44 ± 3.2
GGTTAA,0.853 ± 0.094,1.16 ± 0.33,1.35 ± 0.6
GCCGTA,2.27 ± 0.21,2.93 ± 0.69,3.66 ± 1.4
CCCCGC,2.14 ± 1.4,2.8 ± 0.83,4.54 ± 1.6
ACGTTC,2.18 ± 0.36,2.45 ± 0.76,3.59 ± 1.4
GGATTA,1.24 ± 0.14,0.993 ± 0.47,1.52 ± 0.41
ACCAAT,2.48 ± 0.88,2.51 ± 0.89,3.51 ± 0.8
CTCCCT,3 ± 0.57,3.57 ± 0.86,4.86 ± 2.1
GTTCAT,3.32 ± 0.77,4.43 ± 0.92,6.51 ± 3
CGCTGG,0.49 ± 0.25,,
TACAAA,3.89 ± 1.8,5.2 ± 0.41,7.71 ± 3
TCATGG,0.253 ± 0.062,0.443 ± 0.084,0.476 ± 0.47
GCCTTT,3.36 ± 1.7,3.71 ± 0.066,5.06 ± 1.7
CTCGCC,4.36 ± 1.6,5.23 ± 1.7,7.26 ± 2.8
ACTTTA,1.56 ± 0.72,1.89 ± 0.44,2.18 ± 0.5
CCCACT,1.87 ± 1.1,1.27 ± 0.14,2.79 ± 0.067
TCGTAC,4.21 ± 1.1,5.11 ± 1.9,7.91 ± 3.5
ACCCGC,3.03 ± 1.8,3.51 ± 0.3,4.87 ± 1.5
AGGGGG,,,1.11 ± 1
CTGCCA,1.58 ± 1,0.692 ± 0.67,1.19 ± 0.3

Sequence,relative kcat/Km [1],relative kcat/Km [2],relative kcat/Km [3]
GACGAT,1.52 ± 0.65,2.06 ± 1.5,2.68 ± 1.1
GGCTAC,1.69 ± 1.4,1.98 ± 0.51,2.81 ± 1.3
AGATGT,0.906 ± 0.45,,1.84 ± 1.7
CGCGTA,2.07 ± 0.78,1.48 ± 0.56,2.18 ± 0.99
TCCTTT,3.7 ± 1.8,4.6 ± 0.8,6.89 ± 2.9
GGCGAC,2.53 ± 0.11,2.47 ± 1.2,4.08 ± 1.4
CGGGCA,1.28 ± 0.55,0.965 ± 0.75,0.825 ± 0.17
TAATTC,2.12 ± 1.6,2.45 ± 0.42,3.22 ± 0.89
GCCTGC,2.23 ± 0.7,3.39 ± 0.37,4.68 ± 2.1
ACAGCG,,,1.17 ± 0.16
GCCTAT,2.77 ± 0.47,3.91 ± 0.98,6.22 ± 2.8
TCATAA,3.15 ± 1.2,4.17 ± 0.67,5.77 ± 2.2
TGAATC,1.86 ± 0.16,1.84 ± 0.4,2.53 ± 0.78
TACATA,3.93 ± 2,4.55 ± 0.65,6.5 ± 2.8
ACTTTG,,,1.31 ± 0.45
CGTCCT,2.14 ± 0.34,2.06 ± 0.17,3 ± 1.2
TCTAAG,2.04 ± 1.6,1.47 ± 0.52,2.47 ± 0.27
CCCTTC,3.11 ± 1.4,3.36 ± 0.74,4.51 ± 1.3
GTCCAC,5.04 ± 1.9,6.06 ± 1.1,8.78 ± 3.9
CTCTGG,0.652 ± 0.17,,1.31 ± 0.49
CTCCGG,1.38 ± 0.85,0.916 ± 0.46,1.27 ± 0.5
CCTCCC,0.874 ± 0.5,1.06 ± 0.17,1.57 ± 0.17
